# Assay outcomes as filed in PubChem BioAssay.
# Hits are enriched below; roughly 3.2% of the tested compounds scored in any of these assays.
# USP1-UAF1 inh: USP1/UAF1 (human) deubiquitinase inhibition | O94782 | recombinant USP1/UAF1, Ub-Rhodamine cleavage fluorescence | Potency, µM (series often up to 57.1 µM), for the others: at the highest dose activity change, negative = inhibition, hits mostly inhibitors | hit rate 0.23% among 390,000; further: potency means the concentration at half of the fitted maximal effect; nearly all actives have a fitted effect of over 60% in size
#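 Step one: compound is pinned into 1nM USP1/UAF1 in HEPES pH 7.8 buffer with TCEP. Step two: 15 min room-temperature incubation. Step three: Ub-Rho (150nM final) starts cleavage, tracked by fluorescence over six one-minute reads.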
# PLK1 PBD inh: PLK1 (human) polo-box domain binding inhibition. P53350. Plk1 PBD binding of FITC phosphopeptide, fluorescence polarization. Potency, µM, for inactives: max response, negative = inhibition, hits mostly inhibitors. hit rate 2.8% among 360,000; further: potency means the concentration at half of the fitted maximal effect; series mostly up to about 57 µM; nearly all actives have a fitted effect of over 65% in size
# VDR inhibitor: blocks the human vitamin D receptor; P11473; hit rate 0.93% among 400,000; Potency, µM, without a hit: max response, negative = inhibition, usual class: inhibitors; AID 504847; VDR-SRC2-3 peptide fluorescence polarization, 2 h; further: potency means the concentration at half of the fitted maximal effect
#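 Measured by FP: displacement of SRC2-3 coactivator peptide from VDR by library compounds, following a two-hour ambient incubation.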
# USP2a block: inhibitors of human ubiquitin-specific protease USP2a; O75604; USP2 core, Ub-CHOP2 coupled fluorogenic reporter, 485/531; Potency, µM (top dose mostly 38.3 µM), inactives show at the highest dose activity change, negative = inhibition, usual class: inhibitors; hit rate 0.01% among 330,000; AID 463254;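 further: potency means the concentration at half of the fitted maximal effect; plate controls were DMSO wells for no effect and full inhibition by NEM control for full effect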
#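 Deubiquitinase activity read as fluorescence (485/531 nm) after Ub-CHOP2 cleavage activates the enterokinase reporter on its substrate; USP2 core 10nM, Ub-CHOP2 and substrate 25nM each, 30min compound preincubation then 60min RT; data normalized to NEM, curves fitted.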
# Coupling enz: counter-screen for Giardia aldolase inhibitors: coupling enzyme system. activity change, negative = inhibition, % at 58.2 µM, hits read low. coupling enzyme system counterscreen, AmpLite Red fluorescence. hit rate 0.67% among 290,000; in the data active means activity change below about -30%
#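 Coupling enzymes only (glyceraldehyde-3-phosphate) + compound, at 57.5 uM final, 10 min RT; add substrate/coupling/AmpLite Red mix, 20 min RT; fluorescence ex 525/em 598 nm. Actives flag coupling-system interference.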
# GALK inh: inhibitors of human galactokinase | P51570 | Purified GALK, Kinase-Glo residual ATP luminescence | Potency, µM (titrated, usually from 57.5 µM), without a hit: top-dose activity change, negative = inhibition, most hits filed as inhibitors | hit rate 0.007% among 270,000 | AID 1868; further: potency means the concentration at half of the fitted maximal effect
#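 Galactose (100 uM) and ATP (35 uM) were turned over by 5 nM GALK for 1 h at RT. Kinase-Glo Plus then converted the remaining ATP into a luminescent signal.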
# * = called active by the depositor; ? = inconclusive; . = no result given. Unless noted, the call rests on the fitted dose curve; in most records, active means well fitted curve in the direction sought with a large enough effect; inconclusive means small, poorly fitted or top-dose-only effect, or another doubt; inactive means no such curve, though single readings can be large; an effect the other way counts as inactive or inconclusive. Unless noted, on the % scale 0 is the no-effect control and ±100 the full control effect.
SMILES,USP1-UAF1 inh,PLK1 PBD inh,VDR inhibitor,USP2a block,Coupling enz,GALK inh
CNC(=O)COC(=O)c1cc(-c2ccco2)nc2ccccc12,-9%,24µM*,?,7%,-4,-2%
Fc1ccc(-[n+]2nc(Nc3ccccc3)sc2-c2c3ccccc3cc3ccccc23)cc1,?,-7%,-19%,-3%,-31*,.
COc1ccc(S(=O)(=O)N/N=C(/C)c2ccc(C)o2)cc1,4%,-19%,9%,.,.,.
CS(=O)(=O)c1ccc(C(=O)NC2CCOC2=O)cc1 (stereo unspecified),-5%,1%,-3%,-2%,2,4%
CCn1c(N)nc2c1c(=O)n(C)c(=O)n2C,-27%,-23%,0%,1%,2,1%
CC1CCN(C(=O)C(C)OC(=O)CSc2ccc([N+](=O)[O-])cc2)CC1 (stereo unspecified),0%,15µM*,?,-1%,.,.
COC(=O)c1ccncc1N,-10%,7%,0%,4%,3,0%
O=C(NCCCn1ccnc1)c1cnn2c1NC(c1ccccc1)CC2C(F)(F)F (stereo unspecified),-19%,-2%,-2%,0%,5,7%
N#Cc1nccnc1S(=O)(=O)c1cccs1,6%,27µM*,35µM*,3%,-1,.
Cc1nn(Cc2cccc(C(=O)Nc3ccn(Cc4c(F)c(F)cc(F)c4F)n3)c2)c(C)c1[N+](=O)[O-],-23%,1%,-8%,1%,-2,3%
CCOC(=O)/C(=N\Nc1ccc(Cl)cc1)Sc1nnc(-c2ccc(OC)cc2)n1C,-15%,-6%,-10%,0%,1,1%
COc1ccc(C(C[N+](=O)[O-])c2c(-c3ccccc3)cc3ccccn23)c(OC)c1 (stereo unspecified),-20%,-14%,71µM*,2%,-19,0%
CCOC(=O)/C(C#N)=N/Nc1ccc(S(=O)(=O)N2CCc3ccccc32)cc1,-24%,-2%,-15%,-6%,2,0%
Cc1ccc(S(=O)OCC(=O)Nc2cc(Cl)ccc2N2CCOCC2)cc1 (stereo unspecified),-22%,17µM*,?,-1%,-1,5%
COc1ccccc1NS(=O)(=O)c1cc(NC(=S)NCCN2CCOCC2)ccc1N1CCOCC1,2%,5.3µM*,79µM*,0%,-2,2%
Cc1ccc(S(=O)(=O)NCCCCCC(=O)Nc2ccccc2)cc1,-8%,1%,-1%,6%,0,.
O=[N+]([O-])c1cccc(CNCc2ccccc2)c1,?,2%,0%,-1%,7,1%
COc1ccccc1CNC(=O)c1cc(-c2ccccc2)nn1Cc1cc(C)no1,-18%,7%,-9%,0%,.,.
COc1ccc(/C=C/C(=O)O)cc1S(=O)(=O)N1CCCc2ccccc21,-3%,-19%,-1%,1%,-5,-1%
CC(=NC1CCCCC1)c1ccc(O)cc1O,-15%,1%,.,.,.,.
CCOC(=O)N/N=C/C=C/c1ccccc1[N+](=O)[O-],-23%,21µM*,-24%,2%,1,-1%
Cc1ccc(C(=O)Nc2cccc(C(=O)N/N=C/c3ccc(O)cc3)c2)cc1,-25%,-7%,3%,1%,1,-2%
CCn1c(Oc2ccccc2)nc2c1c(=O)n(C)c(=O)n2C,-7%,27µM*,?,0%,-1,5%
N/C(=N\OC(=O)c1ccc2ccccc2c1)c1ccncc1,-15%,2%,6%,0%,0,-3%
COC(=O)COc1nsnc1N1CCOCC1,-18%,1%,5%,0%,3,0%
SMILES,USP1-UAF1 inh,PLK1 PBD inh,VDR inhibitor,USP2a block,Coupling enz,GALK inh
CCC1CCCCN1C(=O)CCCOc1ccccc1 (stereo unspecified),-2%,3.4µM*,?,-8%,2,2%
Nc1ccccc1SCc1csc(-c2ccc(Cl)cc2)n1,?,9.5µM*,?,4%,-4,-2%
COc1ccc(NCCNc2ccc(OC)cc2)cc1,?,-3%,28%,4%,-35*,-3%
CCn1c2ccccc2c2cc(C3C(C#N)=C(N)Oc4n[nH]c(COC)c43)ccc21 (stereo unspecified),-18%,6µM*,-24%,1%,-8,0%
CN(C)C(=O)CCSC(SCCC(=O)O)c1cccc(/C=C/c2ccc3ccc(Cl)cc3n2)c1 (stereo unspecified),.,.,35µM*,.,.,.
C#CCSc1nncn1C(=O)/C=C/c1ccccc1,-7%,24µM*,?,3%,1,.
O=C(COC(=O)c1ccc(Cl)nc1)Nc1ccc2ccccc2c1,?,-6%,-15%,2%,.,.
CCNc1cc(N2CCN(C3CCCCC3)CC2)c2noc3c2c1C(=O)c1ccccc1-3,?,.,-8%,.,.,.
COC(=O)/C(=C\C=C\c1ccccc1)NC(=O)c1ccccc1,-6%,13µM*,-21%,-4%,0,0%
CCCCn1c(N)c(N(CCOC)C(=O)CN(C)S(=O)(=O)c2ccc(Cl)cc2)c(=O)[nH]c1=O,-11%,0%,-15%,0%,.,-6%
c1ccc(OCc2nc3ccccc3s2)cc1,-3%,-7%,3%,2%,0,0%
NC(=O)c1c(-c2cccs2)csc1N,-23%,-18%,?,2%,-45*,0%
CC(C)(C)c1ccc(S(=O)(=O)NCC(=O)Nc2sc3c(c2C(N)=O)CCCC3)cc1,-23%,27µM*,-7%,0%,1,-3%
CC1CCN(CCCCOc2ccccc2Br)CC1,5%,2%,-23%,1%,1,4%
CCOC(=O)c1c(-c2ccc(C)cc2)csc1NC(=O)C1CC=CCC1C(=O)O (stereo unspecified),-1%,27µM*,?,2%,10,.
Cc1cccc(-n2cnc3cc([N+](=O)[O-])ccc32)c1,-15%,17µM*,-20%,2%,-3,-2%
CC1(C)CC(=O)C2=C(C1)OC1=C(C(=O)CC(C)(C)C1)C2c1cc([N+](=O)[O-])cc([N+](=O)[O-])c1O,-12%,17µM*,?,0%,-36*,4%
COc1cccc(/C=N/NC(=S)Nc2cccc(S(=O)(=O)N(C)C)c2)c1,-8%,8.4µM*,79µM*,0%,-10,-2%
CC(C)Oc1ccc(CNCC2(O)CCOC(C)(C)C2)cc1 (stereo unspecified),-8%,30µM*,-26%,-1%,1,0%
